Screens from PubChem BioAssay.
Mcl1-Noxa inh = Mcl-1/Noxa binding inhibitors, primary screen, biochemical, TR-FRET, 1536-well; Induced myeloid leukemia cell differentiation protein Mcl-1 (Homo sapiens), Q07820; TR-FRET Mcl-1/Noxa peptide binding, 2 h; inhibition, % at 21.7 µM; 220,000 tested, 1.5% active; AID 1022, 2008;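 active means compounds that cut the protein-peptide binding signal by more than 50% relative to plate controls in a single-dose test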;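 further: His-tagged Mcl-1 with rhodamine Noxa BH3 peptide and terbium anti-His antibody; 0% = Mcl-1 plus Noxa peptide wells and 100% = peptide-only wells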
eIF4E 4G PPI = eIF4E–eIF4G protein interaction inhibitors, primary screen, biochemical, uHTS, TR-FRET, eIF4GI fragment; TR-FRET eIF4E-eIF4GI(517-606) binding, 2 h; inhibition, % at 21.7 µM; 220,000 tested, 0.37% active;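 active means inhibition above about 30%, limit read from the data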;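 further: 0% = full FRET control wells and 100% = background wells lacking eIF4GI fragment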
14-3-3 Bad inh = inhibitors of 14-3-3 zeta/Bad binding, primary screen, biochemical, TR-FRET, bovine 14-3-3 zeta; TR-FRET 14-3-3zeta/Dy647-pBad peptide displacement, 1 h; 14-3-3 protein zeta/delta (Bos taurus), P63103; inhibition, % at 21.7 µM; 220,000 tested, 0.71% active;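 active means inhibition above about 70%, limit read from the data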;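 further: 0% = full 14-3-3 plus peptide FRET controls and 100% = background without 14-3-3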
Mcl1-Bid inh = Mcl-1/Bid binding inhibitors, primary screen, biochemical, TR-FRET, 1536-well; Induced myeloid leukemia cell differentiation protein Mcl-1 (Homo sapiens), Q07820; TR-FRET Mcl-1/Bid-Dy647 peptide binding; inhibition, % at 21.7 µM; 220,000 tested, 0.97% active;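 active means compounds that cut the binding signal by more than half at the single screening dose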;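 further: His-tagged Mcl-1 with europium anti-His antibody binding Bid BH3 peptide; 0% = Mcl-1 plus peptide wells and 100% = peptide-only wells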
Mcl-1 Bim block = inhibitors of Bim peptide binding to Mcl-1, primary screen, biochemical, bead-based flow cytometry, multiplex | inhibition, % at 10 µM | Bim peptide-Mcl-1 binding | Induced myeloid leukemia cell differentiation protein Mcl-1 (Homo sapiens), Q07820 | 190,000 tested, 0.1% active; in the data active means inhibition above about 40%;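 further: 0% = no compound tracer wells and 100% = peptide blocker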
Hck-Nef inh = inhibitors of Nef-activated human Hck kinase, primary screen, biochemical, Z-Lyte FRET, 384-well, Hck-YEEI. Recombinant Hck-YEEI plus Nef, Z-Lyte FRET kinase assay. 220,000 tested, 0.68% active. Tyrosine-protein kinase HCK (Homo sapiens), P08631. inhibition, % at 20 µM;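 active means Hck-Nef kinase inhibition above about 50%, limit read from the data; inactive means inhibition below that limit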;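 further: 0% = DMSO with Hck plus Nef and 100% = Hck alone without Nef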
Active calls of the source: *; / = not tested or not shown; [ ] = remark or other dose. In the library only some 3.5% were active in any assay of this set; here they are far more common.

SMILES | Mcl1-Noxa inh | eIF4E 4G PPI | 14-3-3 Bad inh | Mcl1-Bid inh | Mcl-1 Bim block | Hck-Nef inh
O=C(c1cc2c(s1)CCCC2)N1CCN(Cc2ccc3c(c2)OCO3)CC1 | 10 | 10 | 42 | 24 | 1 | -1
COc1cccc(-n2nc(-c3ccnn3-c3ccc(C)cc3)c(=O)n(C)c2=O)c1 | -11 | 2 | 7 | -12 | 0 | -1
O=C(NCCCn1ccnc1)C(Cc1ccc([N+](=O)[O-])cc1)N1C(=O)c2ccccc2C1=O (stereo unspecified) | -27 | 4 | -3 | -8 | 0 | -8
O=C(Nc1ccc(S(=O)(=O)Nc2ncccn2)cc1)c1cccc(S(=O)(=O)N2CCOCC2)c1 | 17 | -1 | -3 | -6 | / | 2
Cc1ccc(CN2CCN(C(=O)c3ccco3)CC2)cc1 | -4 | 3 | -7 | -11 | 0 | 14
Cc1ccc(C2C(C#N)=C3N=C(N)c4ccccc4N3C3=C2C(=O)CCC3)cc1 (stereo unspecified) | -13 | 1 | 26 | -73 | / | 16
Cc1cc(C)n(-c2nc3ccccc3c(=O)n2OCc2ccc(Cl)cc2)n1 | 11 | 0 | -5 | -3 | -1 | 1
O=[N+]([O-])c1ccccc1N/N=C/c1cccc(O)c1O | 54* | -7 | 3 | 0 | / | 35
Cc1sc2nc3c(SC(C)C(=O)O)cc(C(=O)c4ccccc4O)cn3c(=O)c2c1C (stereo unspecified) | 23 | 7 | 21 | -64 | 12 | 7
CSc1nc(-c2ccco2)nn1S(=O)(=O)c1ccc(C)cc1 | 20 | 2 | -2 | -5 | -5 | 2
Cc1ccccc1-c1cc(C(=O)Nc2sc(C)c(C)c2C(N)=O)c2ccccc2n1 | 30 | 2 | -11 | 3 | -5 | 5
COc1ccccc1C1CC(c2ccccc2)Nc2ncnn21 (stereo unspecified) | 14 | -2 | 0 | 97* | -4 | 0
c1ccc2c(c1)oc1c(Nc3ccc4c(c3)OCCO4)ncnc12 | 23 | 13 | 76*[fluorescence artefact?] | 12 | 2 | 1
Cc1cc(SCC(=O)N/N=C/c2ccc(O)c(O)c2O)c(C)cc1Br | 84* | 15 | 2 | 18 | -2 | 1
COC(=O)c1ccc(N2C(=O)CC(Sc3n[nH]c(C)n3)C2=O)cc1 (stereo unspecified) | 53* | 4 | -1 | -17 | 0 | 2
C(=N\N1CCN(Cc2cccc3ccccc23)CC1)/c1ccco1 | 3 | -1 | -15 | -49 | 1 | 21
COc1ccc(-c2csc(NC(=O)/C(N=Nc3ccccc3)=C(\C)O)n2)cc1 | 9 | -5 | -12 | -33 | 41* | 24
OCCNc1nc(Nc2ccccc2)nc2ccccc12 | 44 | -1 | 46 | 7 | 2 | 7
O=[N+]([O-])c1cc(Cl)c(O)c2ncccc12 | 70* | 3 | 1 | -33 | 0 | 29
COc1ccccc1-n1cc(C(=O)N2CCCC(CO)(Cc3ccccc3C)C2)cn1 (stereo unspecified) | 9 | 3 | -21 | -2 | 0 | -12
COc1cc(OC)cc(C(=O)NNC(=O)CCc2ccccc2)c1 | 8 | 1 | -6 | -30 | 1 | 21
C(=N\N1CCN(Cc2cccc3ccccc23)CC1)/c1cccnc1 | -9 | -9 | 2 | 58* | 0 | -2
O=C(O)c1cccc(-c2ccc(/C=c3/sc4nc5ccccc5n4c3=O)o2)c1 | 89* | 39* | 68 | 33 | / | -35
CC1CCN(Cc2c(O)ccc3c2O/C(=C\c2ccco2)C3=O)CC1 | 56* | 7 | 4 | -12 | 2 | -21
COc1cccc(N2CCN(C(=O)c3c(C)nn(-c4ccccc4)c3C)CC2)c1 | 16 | -3 | 0 | -25 | 1 | 5
SMILES | Mcl1-Noxa inh | eIF4E 4G PPI | 14-3-3 Bad inh | Mcl1-Bid inh | Mcl-1 Bim block | Hck-Nef inh
COc1ccc2nc(C)cc(SCC(=O)N/N=C/c3ccccc3)c2c1 | -14 | -1 | 24 | 8 | -4 | 13
Nc1c(C(=O)Nc2ccc(F)cc2)sc2nc(-c3ccco3)ccc12 | 98* | 6 | 2 | 91* | 11 | -3
CCCCSc1nn[nH]n1 | 18 | -1 | 76* | 17 | -2 | 5
S=c1[nH]nc(Cc2cccc3ccccc23)n1-c1ccccc1 | 23 | 4 | -14 | 8 | -1 | 2
Cc1cc2nc(/C=C/c3nc4cc(C)c(C)cc4[nH]3)[nH]c2cc1C | 79* | 17 | 64 | 22 | / | 15
Cc1[nH]c2ccccc2c1/C=N/NC(=O)c1cccc([N+](=O)[O-])c1 | 15 | 4 | 13 | -12 | 1 | 29
Cc1n[nH]c(=S)c2nn(-c3ccccc3)c(C)c12 | 15 | -2 | -9 | 70* | 0 | 0
CCC(C(=O)NC(C)CCc1ccco1)n1nc(C)n2c(cc3occc32)c1=O (stereo unspecified) | -7 | 50* | 13 | -21 | -6 | -3
CC1CC(C)CN(CCOc2ccccc2-c2ccccc2)C1 (stereo unspecified) | 31 | 5 | 42 | 57* | -3 | 5
O=[N+]([O-])c1ccccc1N/N=C\c1ccccc1Cl | 16 | -13 | -4 | 3 | -1 | -2
